Data as given in PubChem BioAssay AID2380 (Sanford-Burnham Center for Chemical Genomics, 2010).
The whole screen tested about 330,000 compounds, of which about 960 (0.29%) were called active. This excerpt belongs to a sample that is enriched for actives. A number with no mark means an inactive call.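 How the source made its calls: active means compounds whose signal lies at least 3.5 SD above the mean of all wells on their plate; inactive means the rest.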

Assay: small molecules increasing insulinoma cell replication – ATP luminescence, uHTS, primary screen (AID 2380);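 further: 0% = DMSO-treated cells in low-serum medium and 100% = 10% serum control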
Conditions: MIN6 cells proliferation, ATPlite luminescence, 48 h; at 10 µM; stronger effect = higher value; 100% = growth in 10% serum; cells starved in 0.2% serum

Compound	proliferation
CN(C)c1nc(N)nc(Cn2nnc(-c3ccc(C(F)(F)F)cc3)n2)n1	1.04%
CC(NC(=O)c1ccco1)c1ccc2c(c1)OCO2 (configuration not stated)	-0.03%
COc1cccc(CNC(=O)CCC2CCCN(C(=O)c3ccoc3C)C2)c1 (configuration not stated)	12.3% (active)
O=S(=O)(NCc1ccccn1)c1ccc(F)cc1	0.39%
CN(CC(=O)Nc1c(Cl)cccc1Cl)C(=O)c1ccncc1	-1.79%
COC(=O)c1cc(C(=O)NC(C)C2CC3CCC2C3)cc([N+](=O)[O-])c1 (configuration not stated)	0%
Cc1scc(C(=O)NNC(=S)NCc2ccccc2)c1C	0%
COC(=O)c1ccc(CN2CCN(CCCc3ccccc3)C(CCO)C2)cc1 (configuration not stated)	-3.99%
Cc1cc(NC(=O)COn2nnc3ccccc32)no1	-1.01%
COc1cc2cc(CN(CCN3CCCC3)C(=O)Nc3ccccc3Cl)c(=O)[nH]c2cc1OC	-1.42%
CCCN1C(=O)C(Cc2nc3ccccc3c(=O)n2-c2ccccc2)c2cc(C)ccc21 (configuration not stated)	-2.19%
COc1ccccc1OCc1ccc(C(=O)N2CCN(C)CC2)o1	7.74% (active)
Cc1ccc(C(=O)Nc2ccc(NC(=O)c3cccs3)cc2)c(C)c1	0% (active)
O=[N+]([O-])c1ccc2c(c1)C(O)n1nc(-c3ccccc3)nc1S2 (configuration not stated)	-0.32%
CCn1c(=O)c([N+](=O)[O-])c(NCc2ccc3c(c2)OCO3)c2ccccc21	8.6% (active)
CCOC(=O)c1csc(CCNC(=O)c2oc3c(Cl)cc(C)cc3c2C)n1	-3.1%
CCOc1ccc(NC(=O)Nc2cc(C)ccc2OC)cc1	-2.89%
COCCCNC(=O)Cn1c(=O)n(Cc2ccccc2Cl)c(=O)c2cc(OC)c(OC)cc21	-2.84%
CCN1C(=O)[C@@H]2[C@@H](c3ccc(-c4ccccc4)cc3)N3CCCC[C@@]3(C(=O)OC)[C@@H]2C1=O	-7.4%
OCc1ccc(-c2ccccc2)c(-c2ccccc2)c1	-3.43%
CN=C1SC(C(=O)O)CC(=O)N1C (configuration not stated)	-0.72%
COc1ccc(CCC(=O)c2ccc(OC)cc2)cc1	5.33% (active)
CC1(C)Cc2c(sc(NC(=O)C(=O)NCC3CCCO3)c2C(=O)O)CO1 (configuration not stated)	-1.4%
COc1ccc2cc(-c3[nH]ncc3CNCCn3nc(C)cc3C)ccc2c1	-1.3%
CCn1c(SCC(=O)N/N=C/C=C/c2ccccc2[N+](=O)[O-])nnc1-c1ccccc1	-1.08%
Cc1ccc(OCC(=O)NNC(=S)NCc2ccccc2)cc1	1.61%
Cc1ccc(C(=O)NC(=S)Nc2ccc(N3CCOCC3)cc2)cc1	-3.24%
